# The whole screen tested about 71,000 compounds, of which about 1,800 (2.5%) were called active. Where a call stands in place of a potency, no number is given. Not shown: some 26% with an inconclusive outcome. The full list was thinned out, with actives kept by preference. Unmarked numbers belong to inactive results. Calls come from the whole dose curve; as a rule, active = well fitted activation curve with a large enough effect in the signal ratio, with a control signal flat (not every such curve was filed as active); inconclusive = small, poorly fitted or top-dose-only effect, or effect the other way, or a change in a side signal; inactive = flat fitted curve, though single readings scatter; the % refers to the signal ratio.
# Test: Cell signaling CRE-BLA (Fsk stim)
# Details: CHO CRE-bla reporter (cAMP response element driving beta-lactamase), forskolin EC10, beta-lactamase ratio; series mostly up to 38.2 µM
# From the text: NIH Molecular Libraries Screening Centers Network [MLSCN]
# NIH Chemical Genomics Center [NCGC]
# Assay Provider: Marshall W. Nirenberg, U.S. National heart lung & blood institute
# Memories persist for different lengths of time, from seconds or minutes to a lifetime. There are two kinds of memory: short-term memory (STM) and long-term memory (LTM). STM lasts for minutes to hours, which maybe mediated by modifications of molecules involved in synaptic functions. LTM lasts for days or longer, and may be due to the formation of new synapses or restructuring of existing synapses. LTM, but not STM, requires gene transcription and synthesis of proteins. CREB (cyclic-AMP Responsive Element Binding Protein) is one of the candidates plays an important role for enhancement of some types of LTM. CREB, a family of transcription factors, regulates the transcription of genes containing cAMP Responsive Elements (CRE). CRE is a nucleotide sequence often found in the promoter regions of genes that are binding sites for CREB.
# Using a beta-lactamase reporter-gene under control of cAMP responsive element, a cell-based assay [CellSensor(TM) CRE-bla CHO developed by Invitrogen Corp.] was used to measure forskolin-induced signaling. Library compounds were measured for their ability to modulate positively or negatively the action of EC10 NKH 477, a water soluble forskolin, on reporter gene activity. Compounds were screened in a titration series in 1536-well format. Positive and negative modulators were identified based on the AC50 values derived from the screening data.
# NCGC Assay Protocol Summary
# 2000 cells/5uL in Opti-MEM medium containing 0.5% dialyzed FBS, 0.1 mM NEAA, 1 mM sodium pyruvate and 10 mM HEPES was dispensed into 1536-well plates and cells were cultured at 37 degrees Celsius overnight. […] And then the plates were incubated at 37 degrees Celsius for 3 hours. 1 uL of CCF4-dye mixture was added to each well. After incubated at room temperature for 2 hours the plates were measured on an EnVision plate reader at Excitation 405nm, Emission1=460nm and Emission 2=530nm. The %Activity was determined from the ratio of 460nm/530nm.
# Keywords: NIH Roadmap, MLSCN, MLSMR, qHTS, NCGC, CRE, beta-lactamase reporter-gene assay.
# Potency is the fitted concentration of half-maximal effect.
SMILES,Potency,"activity change, negative = inhibition"
COc1ccc(N2CCN(C(=O)CSc3ncnc4c3cnn4-c3ccc(OC)cc3)CC2)cc1,inactive,
CCNC(=S)NCC,inactive,
CCOc1cccc(NC(=O)CC#N)c1,inactive,
O=C(NC1CCN(Cc2ccccc2)CC1)c1ccccc1F,inactive,
Oc1ccc2nc(Cc3ccccc3)[nH]c2c1,inactive,
CCOc1ccc(Cn2c(SCCCCC#N)nc3c2c(=O)n(C)c(=O)n3C)cc1OCC,10 µM (active),
CC(=O)CC(C)C,inactive,
N#Cc1c(NC(=O)CSc2nc3ccccc3c(=O)n2Cc2ccco2)sc2c1CCCC2,inactive,
Fc1ccc(-c2ccc(-c3nn4c(-c5ccco5)nnc4s3)o2)cc1,inactive,
c1ccc(Oc2ccccc2)cc1,inactive,
CCOc1ccccc1N(CC(=O)Nc1ccccc1C(=O)OC)S(C)(=O)=O,,12.2% [at 7.6 µM]
CCOc1cccc(=O)c2c(C)n(CC3CCCO3)c(C)c12 (stereo not drawn),inactive,
CC(C)(C)NC(=O)c1cc(NC(=O)c2ccco2)cc(NC(=O)c2ccco2)c1,inactive,
O=C(O)CN(Cc1ccco1)S(=O)(=O)c1ccccc1,inactive,
NC(=O)C1CC=CCC1C(=O)OCC(Cl)=C(Cl)Cl (stereo not drawn),inactive,
COC(=O)c1ccc(S(=O)(=O)c2ccc(C(=O)OC)s2)s1,inactive,
O=C1CC(N2CCN(C(c3ccccc3)c3ccccc3)CC2)C(=O)N1 (stereo not drawn),inactive,
CC1CN(c2cc(=O)n(Cc3ccc(F)cc3)c(=O)[nH]2)CC(C)O1 (stereo not drawn),inactive,
CCn1c(SCC(=O)Nc2cc(C)ccc2C)nnc1-c1cnccn1,3.16 µM (active),
O=C(OCCO)c1cc(Cl)c(C(=O)OCCO)cc1Cl,inactive,
COc1ccc(OC)c(NC(=O)CSc2nc(N)c(-c3ccccc3)c(=O)[nH]2)c1,12.6 µM (active),
CCCOc1ccccc1C1CC(=O)Nc2cc3c(cc21)OCO3 (stereo not drawn),10 µM (active),
COc1ccccc1CNC(=O)CCn1c(=O)sc2ccccc21,inactive,
CC(=O)N1[C@H](C)C=C[C@]1(Cc1ccccc1)C(=O)NCc1ccccn1,inactive,
CC(Cc1ccccc1)C(=O)N(C)Cc1ccccc1 (stereo not drawn),inactive,

SMILES,Potency,"activity change, negative = inhibition"
Cc1ccccc1C(=O)O,inactive,
COC(=O)Cn1cc(C(=O)c2cccs2)c2ccccc21,inactive,
COC(=O)[C@@]1(C)C=C[C@@H](Cc2ccccc2)N1C(C)=O,inactive,
C[C@@H]1O[C@@H](O[C@@H]2[C@@H](O)[C@H](OCCc3ccc(O)c(O)c3)O[C@H](CO[C@@H]3O[C@H](CO)[C@@H](O)[C@H](O)[C@H]3O)[C@H]2OC(=O)/C=C/c2ccc(O)c(O)c2)[C@H](O)[C@H](O)[C@H]1O,inactive,
O=C(CCSc1ccccc1)NCCSc1ccccn1,inactive,
Cn1c(=O)c2c(nc(CN3CCOCC3)n2Cc2ccccc2)n(C)c1=O,inactive,
CC(C)(C)[Si](OCC[C@@H]1C[C@@]1(C)[C@@H](NP(=O)(c1ccccc1)c1ccccc1)c1ccccc1)(c1ccccc1)c1ccccc1,inactive,
CCOC(=O)c1c(NC(=O)c2cccs2)sc(C)c1C,2.51 µM (active),
O=C(Nc1ncccn1)c1cccs1,inactive,
Cc1cnc(CNc2nc(-c3cccnc3)nc3ccccc23)cn1,12.6 µM (active),
COc1cccc2c(=O)n(CC(=O)N3CCCCCC3)ccc12,inactive,
OC(CCl)CCl,inactive,
COC(=O)C1=C(C)N(C)C(C)=C(C(=O)OC)C1c1cccc(Br)c1,inactive,
C=CCn1c2ccccc2c2nnc(SC(CC)C(=O)Nc3nc(C)c(C(=O)OCC)s3)nc21 (stereo not drawn),1.26 µM (active),
C/C(=C\C(=O)c1ccc(Br)cc1)N1CCCCC1,inactive,
CCOc1ccc2cc(C#N)c(SCC(=O)OC)nc2c1,inactive,
CCCc1nc(SCC(=O)Nc2ccccc2OC)c2c(=O)n(C)c(=O)n(C)c2n1,2.51 µM (active),
COc1ccccc1C(=O)n1nc(-c2ccccc2)nc1N,inactive,
COc1ccc(C(=O)n2nc(-c3ccc(C)cc3)nc2N)cc1OC,inactive,
COc1ccccc1CNc1ncncc1-c1cccc(NS(C)(=O)=O)c1,inactive,
COc1ccccc1NC(=O)CSc1nnc(-c2ccoc2C)n1CCc1ccccc1,inactive,
CCOC(=O)CSc1nnc(-c2cccc(Br)c2)o1,inactive,
CSc1ccc(-c2c(C#N)c(N)nc3c2c(C)nn3-c2ccccc2)cc1,10 µM (active),
Cc1ccc2nc(-c3ccccc3)cc(C(=O)O)c2c1,inactive,
COc1ccc(N)c(C)c1,inactive,

SMILES,Potency,"activity change, negative = inhibition"
Cc1c(C)c2c(c(C)c1O)CC[C@@](C)(CN1CCN(c3cc(N4CCCC4)nc(N4CCCC4)n3)CC1)O2,inactive,
c1ccc2c(Nc3ccncc3)nc(-c3ccc4c(c3)OCO4)nc2c1,12.6 µM (active),
CCOC(=O)c1c(-n2cnnn2)sc(C)c1C,inactive,
COCc1cc(C)nc(Nc2cc(C)ccc2C)c1C#N,inactive,
Cn1c(=O)c2c(nc(SCC(=O)Nc3ccccc3N3CCCCC3)n2C)n(C)c1=O,inactive,
COC(=O)[C@@]1(Cc2ccc(OC)cc2)[C@H]2c3cc(C(=O)N4CCCC4)n(Cc4ccc(C(F)(F)F)nc4)c3C[C@H]2CN1C(=O)c1ccccc1,inactive,
COc1ccc(C2C(C#N)=C(N)Oc3n[nH]c(C)c32)cc1CN1CCN(c2ccc(F)cc2)CC1 (stereo not drawn),inactive,
CCCOc1ccc(C2c3c(oc4cc(C)c(C)cc4c3=O)C(=O)N2CCCN2CCOCC2)cc1 (stereo not drawn),inactive,
COc1ccc(-c2noc(-c3cccc(OC)c3OC)n2)cc1OC,2.51 µM (active),
COc1ccc(N2CCN(C(=O)CSc3nc4cc(OC)c(OC)cc4cc3C#N)CC2)cc1,10 µM (active),
Cc1ccc2oc(=O)ccc2c1,inactive,
N#Cc1cc2[nH]c(=O)c(=O)[nH]c2cc1[N+](=O)[O-],inactive,
CCNc1nc(NCC)nc(N(C)n2cnnc2)n1,inactive,
CSc1nnc(-c2ccncc2)n1CCCN1CCCC1=O,inactive,
N[C@@H](C(=O)O)c1ccc(P(=O)(O)O)cc1,inactive,
c1csc(-c2cn3c(n2)SCC3)c1,inactive,
C[C@]1(C(=O)NCCc2c[nH]c3ccccc23)C=C[C@@H](Cc2ccccc2)N1C(=O)c1ccccc1,inactive,
CCn1c(SCC(=O)Nc2cc(C)c(Cl)cc2OC)nnc1-c1ccco1,12.6 µM (active),
CCOC(=O)c1cc2n(c1C)-c1ccccc1C2=O,15.8 µM (active),
CC/C(=N\O)C(C)(C)/[N+]([O-])=C/c1ccc(Br)cc1,inactive,
CC1OC2C(OC1C)N(S(C)(=O)=O)CCN2S(C)(=O)=O (stereo not drawn),inactive,
COc1ccccc1Nc1ncnc2c1oc1ccccc12,inactive,
CCCC[C@@H]1C[C@H]1C(NC(=O)c1ccco1)c1ccc(C(=O)OC)cc1 (stereo partly drawn),inactive,

# Reference: PubChem BioAssay AID662 (National Center for Advancing Translational Sciences (NCATS), 2007)
